# Screening results (PubChem)
# TDP1 cell CPT: growth inhibition of DT40 Tdp1-/-;hTDP1 cells with camptothecin (screen for TDP1 inhibitors); chicken DT40 Tdp1-/-;hTDP1 cells + 20 nM CPT, ATP luminescence, 48 h; Potency, µM (doses to about 46.2 µM), most hits filed as inhibitors; actives 12% (n = 420,000); AID 686979; also: nearly all actives have a fitted effect of over 55% in size
#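 Chicken DT40 Tdp1-/- cells complemented with human TDP1, 400 cells/well, exposed to compounds plus 20 nM camptothecin for at least 48 h at 37 C; viability read as ATP content by CellTiter-Glo luminescence.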
# TDP1 block: TDP1 (human) enzyme inhibition; recombinant TDP1, AlphaScreen DNA substrate cleavage; Potency, µM (titrated, usually from 130 µM), most hits filed as inhibitors; actives 0.28% (n = 350,000); also: nearly all actives have a fitted effect of over 40% in size
# Target sequence (Q9NUW8 whole entry, looked up): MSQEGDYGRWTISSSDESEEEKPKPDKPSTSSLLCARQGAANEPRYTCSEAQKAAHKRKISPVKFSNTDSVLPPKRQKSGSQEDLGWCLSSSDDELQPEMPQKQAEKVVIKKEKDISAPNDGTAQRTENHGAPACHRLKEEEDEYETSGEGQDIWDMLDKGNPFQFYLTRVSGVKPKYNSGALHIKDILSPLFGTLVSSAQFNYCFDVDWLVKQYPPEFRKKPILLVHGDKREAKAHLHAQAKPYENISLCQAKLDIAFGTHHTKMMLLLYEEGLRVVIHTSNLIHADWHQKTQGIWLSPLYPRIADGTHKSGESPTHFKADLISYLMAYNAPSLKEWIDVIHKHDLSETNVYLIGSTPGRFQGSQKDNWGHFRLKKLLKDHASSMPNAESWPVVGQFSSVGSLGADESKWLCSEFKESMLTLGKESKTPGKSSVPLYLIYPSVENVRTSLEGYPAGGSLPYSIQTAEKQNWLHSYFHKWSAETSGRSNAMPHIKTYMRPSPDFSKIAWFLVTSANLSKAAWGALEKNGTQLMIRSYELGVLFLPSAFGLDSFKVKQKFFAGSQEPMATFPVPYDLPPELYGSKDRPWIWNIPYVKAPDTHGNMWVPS
#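 Steps: enzyme plus compound, 15 min RT; add biotin/phosphotyrosine-FITC oligonucleotide (15 nM final), react 5 min; add donor/acceptor beads (10 ug/ml final), 10 min; read AlphaScreen. Tdp1 at 1 nM final.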
# RORg inh: blocks mouse ROR gamma transcriptional activity; Drosophila S2 Gal4-RORgamma UAS-luciferase reporter, 20 h; actives 5.4% (n = 310,000); AID 2551; Potency, µM (top dose mostly 53.6 µM), actives largely listed as inhibitors; also: nearly all actives have a fitted effect of over 60% in size
#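 ROR gamma transcriptional activity was tracked as Gal4-UAS luciferase output in stably transfected Drosophila Schneider cells, with compound added 1 hr before 700 uM copper sulfate induction and a 20 hr ambient-temperature incubation.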
# TDP1 cell noCPT: qHTS for Inhibitors of human tyrosyl-DNA phosphodiesterase 1 (TDP1): qHTS in cells in absence of CPT; DT40 Tdp1-/- hTDP1 cells, no CPT, ATP luminescence, 48 h; Potency, µM (titrated, usually from 46.2 µM), hits mostly inhibitors; actives 15% (n = 420,000); AID 686978, 2013; also: nearly all actives have a fitted effect of over 55% in size
#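 A cellular qHTS used chicken DT40 cells lacking endogenous Tdp1 but carrying stably transfected human TDP1. Compounds were applied without camptothecin, and cell growth kinetics were judged by ATP-dependent luminescence after ≥48 hr.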
# VP16 counter: inhibits Gal4-VP16 luciferase reporter, ROR gamma counter-screen; Potency, µM (doses to about 53.6 µM), actives largely listed as inhibitors; AID 2546; actives 3.5% (n = 310,000); Drosophila S2 Gal4-VP16 UAS-luciferase, luminescence, 20 h;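 also: Gal4-VP16 expression switched on by copper sulfate through the metallothionein promoter; nearly all actives have a fitted effect of over 50% in size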
# A number is an active result; n = inactive; u = inconclusive; x = no result shown; [ ] = dose if it differs, or a comment. The list is not random: actives were taken first. Their share in the collection is about 19%. Calls follow the shape of the dose curve; as a rule, active = well fitted curve in the direction sought with a large enough effect; inconclusive = small, poorly fitted or top-dose-only effect, or another doubt; inactive = no such curve, though single readings can be large; an effect the other way counts as inactive or inconclusive.
SMILES,TDP1 cell CPT,TDP1 block,RORg inh,TDP1 cell noCPT,VP16 counter
CC(C)C[C@H](NC(=O)c1nc[nH]c1C(=O)N1CCc2ccccc2C1)C(=O)OCc1ccccc1,u,n,u,u,u
CN1CCC(=NNc2ncnc3sc4c(c23)CCCC4)CC1,16µM,n,u,21µM,n
O=C(OC1CCOC1=O)c1ccc(Cl)c(S(=O)(=O)N2CCOCC2)c1 (stereo not drawn),n,28µM,x,n,x
COc1ccccc1OCC(=O)NCC(c1ccc(Cl)cc1)N1CCCCC1 (stereo not drawn),u,n,x,u,x
Cc1ccc(CNc2cnn(C34CC5CC(CC(C5)C3)C4)c(=O)c2Cl)cc1,u,n,n,u,n
Cc1ccc(-c2cc(-c3ccco3)c3c(N)c(C(=O)NN)oc3n2)cc1,u,n,n,u,n
CC(C)(CNC(=O)c1ccc(S(=O)(=O)Nc2cccc(C(F)(F)F)c2)cc1)N1CCOCC1,u,n,x,u,x
COc1cccc(-n2c(-c3cccc(F)c3)nc3c(cnn3-c3ccc(C)cc3)c2=O)c1,u,n,x,u,x
COc1ccc(N(C(=O)c2ccco2)C(C(=O)NC2CCCC2)c2ccccc2)cc1 (stereo not drawn),u,x,n,u,n
Cc1ccc(C(=O)NCC(c2ccc3c(c2)OCO3)N2CCN(C)CC2)cc1C (stereo not drawn),n,n,x,n,x
CCCCCCCC1CC(CSC(=N)N)OC1=O (stereo not drawn),14.6µM,n,n,20.6µM,n
CCc1ccc2c(c1)c1nnc(NN)nc1n2CC,u,n,n,18µM,n
CCCCN(C(=O)CCC(=O)Nc1cc(C)on1)C(C(=O)NC1CCCC1)c1ccc(OC)cc1 (stereo not drawn),u,n,n,n,n
CCOC(=O)c1ccc(NC(=O)CCn2c(=O)c3cccn3c3cccnc32)cc1,21µM,n,x,u,x
O=C(c1cccc(S(=O)(=O)NCc2ccccc2)c1)N1CCCC(C(F)(F)F)C1 (stereo not drawn),n,x,x,u,x
CN(C)c1ccc(NC2=C(Cl)C(=O)c3ccccc3C2=O)cc1,20.6µM,n,15.8µM,11.6µM,u
COc1ccc(CNC(=O)c2ccc3c(c2)N(Cc2ccccc2F)C(=O)c2ccccc2S3(=O)=O)cc1,n,n,x,n,x
CCCCN(C)CCCNC(=O)c1cc(Nc2ccc(OC)c(OC)c2)nc2ccccc12,u,x,n,u,n
Cc1ncc(COP(=O)(O)O)c(C=O)c1O,n,n,n[10 µM],n,n
O=C(CNC(=O)c1ccccc1F)NCCOc1cccc(Cl)c1Cl,n,n,n,n,n
COc1ccc(CN(Cc2ccccc2)C(=O)c2ccncc2)cc1COc1ccc(NC(C)=O)cc1,u,n,x,11µM,x
O=C(c1ccc2ncsc2c1)N1CCN(c2cccc(C(F)(F)F)c2)CC1,2.9µM,n,x,1.5µM,x
CCOc1ccccc1CNC(=O)Cn1ccc2cc(S(=O)(=O)N3CCCCCC3)ccc21,8.2µM,n,n,2.9µM,u
COc1cc(F)ccc1-c1csc(C(NC(C)=O)c2ccccc2)n1 (stereo not drawn),n,x,x,n,x
COc1ccc(OC)c(C(=O)/C=C/c2cccnc2)c1,u,n,7.9µM,12µM,2.8µM
SMILES,TDP1 cell CPT,TDP1 block,RORg inh,TDP1 cell noCPT,VP16 counter
NC(=S)Nc1nc2ccccc2[nH]c1=O,x,u,u,x,n
CCCCCCCCCC[n+]1cc(Br)cc(Br)c1,0.79µM,x,x,0.45µM,x
C/C(Cn1cnc([N+](=O)[O-])n1)=N\NC(=O)c1ccccc1F,n,x,x,n,x
CN(Cc1ccccc1)C(=O)CN1C(=O)COc2ccc(S(=O)(=O)N3CCCC3)cc21,n,n,n,n,n
CCOc1ccc(N=c2oc3cc(O)ccc3cc2C(=O)NCC2CCCO2)cc1 (stereo not drawn),n,n,u,n,n
CCN(CC)S(=O)(=O)c1ccc(C(=O)OCCN2C(=O)c3cccc4c(N5CCOCC5)ccc(c34)C2=O)cc1,u,n,n,18µM,n
COc1cc2c(cc1OC)C(=S)NC1(CCCC1)C2,n,n,2µM,n,14.1µM
Cc1nnnn1/C(=C\c1ccccc1)C(=O)OCC(=O)NC(C)(C)C,16µM,n,13µM,10µM,20µM
COc1ccc(OCCn2cnc3ccccc32)cc1,n,n,n,u,n
CC(C)=CCC/C(C)=C/CNC(=O)C[C@H]1C[C@H](C(=O)N2CCCCC2)[C@@]2(CCc3ccccc3)c3[nH]c4ccc(Cl)cc4c3CCN2C1=O,n,n,x,n,x
O=S(=O)(c1ccc2c(c1)OCCO2)N1CCN(S(=O)(=O)c2cccc[n+]2[O-])CC1,x,n,x,x,x
CC(C)C[C@@H](CC(=O)N[C@@H](CCC(=O)O)CC(=O)O)NC(=O)[C@@H]1CCCC[C@H]1NC(=O)C[C@@H](NC(=O)C[C@H](Cc1ccccc1)NC(=O)[C@@H]1CNCC[C@H]1N)C(C)C,x,n,n,x,n
CC1(C)Cc2ccccc2-c2nc(NCCCO)n(-c3ccccc3)c(=O)c21,23.1µM,n,n,14.6µM,n
COc1ccc(NS(=O)(=O)c2ccc(OC)c(NC(=O)CCC3CCCC3)c2)cc1,u,n,n,u,n
N#Cc1ccccc1Sc1ccccc1N,n,n,n,n,n
CN1CCCCC1(C)C(=O)NCc1ccc(F)cc1 (stereo not drawn),n,x,x,n,x
Cc1noc(C)c1S(=O)(=O)N1CCC(C(=O)Nc2ccccn2)CC1,n,n,u,n,n
Cc1ccc(NC(=O)c2c(C)oc3ncn(C)c(=O)c23)cc1F,u,n,x,18µM,x
CC1CCN(c2nc3ccc(C(=O)N4CCN(Cc5ccccc5)CC4)cc3s2)CC1,u,n,n,u,n
O=C(Nc1cccc(-c2nc3ccccc3[nH]2)c1)c1ccco1,u,n,n,u,u
Clc1ccc(Cl)c(-c2nn3c(COc4ccccc4)nnc3s2)c1,16µM,n,n,u,n
COC(=O)c1ccc(NC(=O)CC2C(=O)N(c3cccc(F)c3)C(=O)N2CC(C)C)cc1 (stereo not drawn),21µM,n,x,13µM,x
COc1nc(N/N=C/c2ccc(C)cc2)nc(N2CCCCC2)n1,n,n,n,n,n
COc1ccc(Cl)cc1C(=O)Nc1ccccc1N1CCCCC1,18µM,x,n,29µM,n
O=C1N/C(=N\N=C\c2cccs2)SC1Cc1cccc(Cl)c1Cl (stereo not drawn),3.3µM,n,0.32µM,5.2µM,0.22µM
Cc1ccc(NC(=O)C2(c3cccs3)CCOCC2)cc1Cl,26µM,n,x,u,x
O=C(CCS(=O)(=O)c1ccc(Cl)cc1)Nc1nnc(-c2cccs2)o1,16µM,n,x,16µM,x
CC(=O)N1CCc2nc3sc(C(=O)c4ccc(F)cc4)c(N)c3c(C(F)(F)F)c2C1,u,n,x,21µM,x
Cc1ccc(NC(=O)Nc2nnc(N(C)C3CCCCC3)s2)c(Cl)c1,16µM,n,x,u,x
